In paper PMC10668032, “Altered binding affinity of SIX1-Q177R correlates with enhanced WNT5A and WNT pathway effector expression in Wilms tumor” one finds binding signal data, which are given here for 86 sequences.

The full ranking holds about 33,000 sequences; the median of “e-score” is about -0.05, and the highest 2% start at about 0.38. What follows is part of a selection rich in the highest values, with near analogues and random picks from the rest.

This test deals with T1, SIX1-Q177R homeodomain (human, UniProt Q15475 108-198, Q177R).
T1 sequence: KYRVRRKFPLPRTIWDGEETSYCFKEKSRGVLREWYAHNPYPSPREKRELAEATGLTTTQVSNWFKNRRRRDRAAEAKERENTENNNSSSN
The experiment in a line: universal protein binding microarray; Universal all-10-mer PBM (8x60K, AMADID 030236), 300 nM GST-tagged protein, Alexa Fluor 488 anti-GST; buffer, salt, pH and temperature not stated (as in Berger); high values mean tight binding. Conditions: protein: ivt; tags: N-terminal GST; dsDNA, one strand shown. Put shortly:
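Homeodomains carrying a GST tag were produced by in vitro transcription/translation, then quantified by anti-GST western blot against a recombinant GST standard curve. Duplicate applications at 300 nM final concentration were made to universal 'all 10-mer' protein binding microarrays in 8×60K format. The Universal PBM Analysis Suite was used to express binding as 8-mer E-scores.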
Consider CGCACACG, for which the binding signal was 0.24 ± 0.0245 E-score.
As for CACCGGAC, the figure is 0.315 ± 0.0498 E-score; as for CCCTACTC, 0.19 ± 0.0302 E-score; as for TCCTTACA, 0.222 ± 0.0176 E-score.
For the sequence TGTGTAAA, the binding signal is 0.235 ± 0.0184 E-score.
Regarding GAGTCACC, the binding signal was determined as 0.157 ± 0.0094 E-score.
As to CACTTGCA, the binding signal turned out to be 0.173 ± 0.0121 E-score.
ACCCCCCC: the binding signal turned out to be 0.31 ± 0.0449 E-score.
Consider CCTGACGC, for which the binding signal is 0.161 ± 0.00552 E-score.
As for GGGGGTAC, the figure is 0.331 ± 0.0182 E-score.
For AACTCCCG, the binding signal is 0.181 ± 0.0506 E-score.
The result for GGGTCAAA reads 0.171 ± 0.0267 E-score; that for CAGTCACA, 0.1706 ± 0.000283 E-score.
As for AACACTGC, the figure is 0.375 ± 0.0233 E-score; as for CCCTACAC, 0.424 ± 0.00443 E-score; as for AACACACC, 0.395 ± 0.0142 E-score.
The result for CACTCTTA reads 0.164 ± 0.0568 E-score; that for CATGGTGG, 0.192 ± 0.00214 E-score; that for CGACTCCC, 0.263 ± 0.056 E-score.
On to AGCGACAC, for which the binding signal turned out to be 0.465 ± 0.00955 E-score.
As for CCGCAACA, the figure is 0.17 ± 0.0293 E-score; as for ACACTCGT, 0.351 ± 0.0272 E-score; as for ACCCCGAG, 0.317 ± 0.0221 E-score.
The result for GTGTGAAC reads 0.362 ± 0.00749 E-score.
As to AGTGCACC, the binding signal was determined as 0.28 ± 0.00682 E-score.
As for GGAACCCC, the figure is 0.165 ± 0.0247 E-score.
As for CTCCGACA, the figure is 0.175 ± 0.075 E-score.
As for ACCACACA, the figure is 0.196 ± 0.00984 E-score.
GGCCACAC: the binding signal is 0.233 ± 0.0102 E-score.
The result for ACACGAGG reads 0.3796 ± 0.00182 E-score; that for AACACCTC, 0.456 ± 0.0111 E-score; that for ACCCCGAT, 0.229 ± 0.00378 E-score.
As for CGGTGTTA, the figure is 0.4847 ± 0.00334 E-score.
Consider CCACACGA, for which the binding signal was found to be 0.234 ± 0.0111 E-score.
The result for GACGACAC reads 0.429 ± 0.0137 E-score; that for AACGCCGT, 0.159 ± 0.0311 E-score; that for ACACCGGT, 0.481 ± 0.00684 E-score.
The result for AGAAAACA reads 0.192 ± 0.0184 E-score; that for CTTGTACA, 0.154 ± 0.0493 E-score.
Turning to CACCTTTC, the binding signal is 0.195 ± 0.00584 E-score.
For GCATACAC, the binding signal is 0.406 ± 0.00565 E-score.
The result for CGTGTCGA reads 0.404 ± 0.0138 E-score; that for ACCCCGGT, 0.298 ± 0.00305 E-score; that for AGTGATAC, 0.265 ± 0.0283 E-score.
Take CACTCGGG: the binding signal worked out at 0.225 ± 0.016 E-score.
As for GTTGGGGA, the figure is 0.218 ± 0.00618 E-score; as for ATCTACAC, 0.404 ± 0.0153 E-score.
As for AAGGGGTC, the binding signal amounted to 0.17 ± 0.00583 E-score.
The result for CGGGGTAA reads 0.235 ± 0.0071 E-score; that for ATGTCGGG, 0.199 ± 0.029 E-score; that for CATTGGGG, 0.162 ± 0.00379 E-score.
As for ACACTACA, the figure is 0.41 ± 0.0193 E-score; as for GTCGTGCA, 0.181 ± 0.0113 E-score.
As for ACACGGAT, the figure is 0.392 ± 0.0346 E-score; as for ACCCTTAA, 0.175 ± 0.0783 E-score.
As to CTCGGGTC, the binding signal amounted to 0.155 ± 0.0227 E-score.
The result for CACTCTCG reads 0.288 ± 0.0157 E-score; that for CACGCAGG, 0.264 ± 0.016 E-score.
The result for CCCGAACA reads 0.1699 ± 0.00103 E-score; that for CACTCCCA, 0.273 ± 0.0105 E-score; that for CCCTAGTA, 0.18 ± 0.00712 E-score.
As for CGCCCAGC, the figure is 0.161 ± 0.0486 E-score.
For the sequence CACTACGC, the binding signal stood at 0.166 ± 0.0306 E-score.
The result for ACACGGTC reads 0.4128 ± 0.00131 E-score; that for GGTCCGGA, 0.161 ± 0.0425 E-score; that for CACCGTAG, 0.255 ± 0.00273 E-score.
As for ACACCCCC, the figure is 0.4871 ± 0.00117 E-score; as for AACACCCA, 0.4561 ± 0.00225 E-score; as for GGTGCTCA, 0.25 ± 0.046 E-score.
As for GCGTGTTA, the figure is 0.387 ± 0.0267 E-score; as for CACACCAC, 0.442 ± 0.00998 E-score; as for CGGGTAAA, 0.194 ± 0.0165 E-score.
Regarding CCACGACA, the binding signal worked out at 0.27 ± 0.00989 E-score.
The result for GGACACTA reads 0.358 ± 0.00739 E-score.
As for CCCCACAG, the figure is 0.172 ± 0.025 E-score; as for CACGTCAC, 0.16 ± 0.0113 E-score.
The result for AGACCCCT reads 0.155 ± 0.0162 E-score.
For the sequence CACCGCTG, the binding signal is 0.249 ± 0.0245 E-score.
As for CAGACACG, the figure is 0.353 ± 0.0179 E-score.
The result for ACCCAAGA reads 0.163 ± 0.00205 E-score; that for TATTTACA, 0.311 ± 0.0362 E-score.
As for CACTCACA, the figure is 0.228 ± 0.0123 E-score.
Regarding ACTTACTC, the binding signal was found to be 0.179 ± 0.00345 E-score.
As for ATACACAC, the figure is 0.315 ± 0.0133 E-score; as for ACCTTGTA, 0.203 ± 0.0145 E-score.
In the case of CCTGTGTC, the binding signal came out at 0.229 ± 0.0614 E-score.
